From PubChem BioAssay (NCI)
This is part of a sample that, as a whole, favours compounds with a hit. Of some 83,000 tested, about 20% had one in any assay.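 Activity criterion: percent growth below 10, measured after cells in 96-well plates were exposed to a single compound concentration for 48 hours.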 Calls of active or inactive are those of the source.

Tests used:
Experiment in all cases: NCI-60 one-dose screen, 48 h (100 = growth as untreated, 0 = no growth, -100 = all killed)
Details in all cases: 10 µM
786-0 renal = tested on: 786-0 renal
SN12C renal = tested on: SN12C renal
TK-10 renal = tested on: TK-10 renal
ACHN renal = tested on: ACHN renal
CAKI-1 renal = tested on: CAKI-1 renal
A498 renal = tested on: A498 renal
RPMI-8226 leukemia = tested on: RPMI-8226 leukemia
OVCAR-8 ovarian = tested on: OVCAR-8 ovarian
OVCAR-5 ovarian = tested on: OVCAR-5 ovarian
OVCAR-4 ovarian = tested on: OVCAR-4 ovarian
SK-OV-3 ovarian = tested on: SK-OV-3 ovarian
OVCAR-3 ovarian = tested on: OVCAR-3 ovarian
NCI/ADR-RES ovarian = tested on: NCI/ADR-RES ovarian
T-47D breast = tested on: T-47D breast
BT-549 breast = tested on: BT-549 breast
MDA-MB-435 melanoma = tested on: MDA-MB-435 melanoma
MCF7 breast = tested on: MCF7 breast
HCT-116 colon = tested on: HCT-116 colon
HCC-2998 colon = tested on: HCC-2998 colon
KM12 colon = tested on: KM12 colon

SMILES | growth (786-0 renal) | growth (SN12C renal) | growth (TK-10 renal) | growth (ACHN renal) | growth (CAKI-1 renal) | growth (A498 renal) | growth (RPMI-8226 leukemia) | growth (OVCAR-8 ovarian) | growth (OVCAR-5 ovarian) | growth (OVCAR-4 ovarian) | growth (SK-OV-3 ovarian) | growth (OVCAR-3 ovarian) | growth (NCI/ADR-RES ovarian) | growth (T-47D breast) | growth (BT-549 breast) | growth (MDA-MB-435 melanoma) | growth (MCF7 breast) | growth (HCT-116 colon) | growth (HCC-2998 colon) | growth (KM12 colon)
COCCOCCOCCOc1ccc(-n2cc(-c3ccc(O[C@H]4O[C@@H]5OC6(C)CC[C@H]7[C@H](C)CC[C@@H]([C@H]4C)[C@@]57OO6)cc3)nn2)cc1 | 56.7% (inactive) | 83% (inactive) | 36.7% (inactive) | 17.4% (inactive) | 25% (inactive) | 93.8% (inactive) | 20.9% (inactive) | 22.2% (inactive) | 72% (inactive) | 28.8% (inactive) | 84% (inactive) | 46% (inactive) | 34.2% (inactive) | 17.3% (inactive) | 3.83% (active) | 19.3% (inactive) | 14.9% (inactive) | 37.3% (inactive) | 59.2% (inactive) | 31.6% (inactive)
CC1=C(C=O)C2=C(C)C3(CC3)[C@@](C)(O)C(=O)C2=C1 | -38.7% (active) | 44.2% (inactive) | 53.6% (inactive) | -61.1% (active) | 31.7% (inactive) | -30.3% (active) | 17.1% (inactive) | -25.3% (active) | 36.7% (inactive) | 44.5% (inactive) | -3.31% (active) | -9.94% (active) | 16% (inactive) | 13.5% (inactive) | -14.5% (active) | -35.2% (active) | 14% (inactive) | -34.7% (active) | 17.2% (inactive) | 16.3% (inactive)
O=C(/C=C/c1ccccc1)c1nc2ccccc2n1Cc1ccc(F)cc1 | -88.3% (active) | -5.26% (active) | -14.3% (active) | -55% (active) | 31.2% (inactive) | 106% (inactive) | -38% (active) | 4.71% (active) | -15.1% (active) | 47.7% (inactive) | 64.9% (inactive) | -47.5% (active) | -49.6% (active) | -15.9% (active) | -65% (active) | -29.3% (active) | -32.7% (active) | -87.4% (active) | -95.8% (active) | -41.3% (active)
CC[C@]12C=CCN3CC[C@@]4(c5ccc(OC)cc5N(C)[C@H]4[C@@](O)(C(=O)OC)[C@@H]1OC(=O)CCC[P+](c1ccc(C)cc1)(c1ccc(C)cc1)c1ccc(C)cc1)[C@@H]32 | -88% (active) | -88.1% (active) | -88.5% (active) | -97.8% (active) | -95.3% (active) | -88.6% (active) | -56.3% (active) | -85% (active) | -95.9% (active) | -73.5% (active) | -81% (active) | -61.9% (active) | 18.1% (inactive) | -78.4% (active) | -96.9% (active) | -57.5% (active) | -76.3% (active) | -93.4% (active) | -91.4% (active) | -76.1% (active)
COc1ccc2cc([C@H](C)C(=O)[Se]CCC#N)ccc2c1 | -83.9% (active) | -16.8% (active) | -90.4% (active) | -50% (active) | -94% (active) | -71.1% (active) | -17.8% (active) | -82.9% (active) | -31.8% (active) | -44.3% (active) | -70.6% (active) | -61% (active) | -14.4% (active) | 12% (inactive) | -8.75% (active) | -69.7% (active) | -8.25% (active) | -62% (active) | 10.1% (inactive) | 5.84% (active)
COC(=O)c1ccc(-n2cc(CCCN(CCNc3ccnc4cc(Cl)ccc34)C(=O)CCC(=O)O[C@@H]3O[C@@H]4OC5(C)CC[C@H]6[C@H](C)CC[C@@H]([C@H]3C)[C@@]46OO5)nn2)cc1 | 52.4% (inactive) | 44% (inactive) | 60.5% (inactive) | 36.3% (inactive) | 44.5% (inactive) | 100% (inactive) | 19.7% (inactive) | 20.9% (inactive) | 49.2% (inactive) | 46.2% (inactive) | 85.6% (inactive) | 43.4% (inactive) | 11.4% (inactive) | 37.6% (inactive) | 43.2% (inactive) | 22.2% (inactive) | -49.6% (active) | 26% (inactive) | 49.5% (inactive) | 32.6% (inactive)
CCOP(=O)(CC(F)(F)C(F)(F)F)OCC | 15.2% (inactive) | 62.1% (inactive) | 17% (inactive) | -23.1% (active) | 2.63% (active) | 126% (inactive) | 7.92% (active) | -80.2% (active) | 50.7% (inactive) | -14.9% (active) | 111% (inactive) | -61.5% (active) | 14% (inactive) | 17.3% (inactive) | 49% (inactive) | 18.4% (inactive) | 9.98% (active) | -70.7% (active) | 86.3% (inactive) | 89.3% (inactive)
CC(C)N=C([Se])NC(=O)c1ccccc1 | -93.6% (active) | -59.8% (active) | -71.2% (active) | -51.2% (active) | -80.7% (active) | -29.4% (active) | 0.145% (active) | -65.2% (active) | -55.9% (active) | 3.7% (active) | -57.2% (active) | -61% (active) | -11% (active) | -34.6% (active) | 40.6% (inactive) | 22.5% (inactive) | -29.1% (active) | 1.38% (active) | -35.5% (active) | -8.34% (active)
C[C@H]1[C@H](OC(=O)CCC(=O)Nc2cnccn2)O[C@@H]2OC3(C)CC[C@H]4[C@H](C)CC[C@@H]1[C@@]24OO3 | 53.6% (inactive) | 45.3% (inactive) | 42.2% (inactive) | 25.4% (inactive) | 42.8% (inactive) | 101% (inactive) | 21.5% (inactive) | 20.7% (inactive) | 35.2% (inactive) | 44.1% (inactive) | 77.4% (inactive) | 34.6% (inactive) | 19.1% (inactive) | 22.1% (inactive) | 24% (inactive) | 16.1% (inactive) | 24.4% (inactive) | 14.6% (inactive) | 63.5% (inactive) | 22.3% (inactive)
C[C@H]1[C@H](OC(=O)CCC(=O)N(CCCc2cn(-c3ccc(C#N)cc3)nn2)CCNc2ccnc3cc(Cl)ccc23)O[C@@H]2OC3(C)CC[C@H]4[C@H](C)CC[C@@H]1[C@@]24OO3 | 50.7% (inactive) | 58.9% (inactive) | 54.2% (inactive) | 44.5% (inactive) | 40.8% (inactive) | 110% (inactive) | 27% (inactive) | 22.3% (inactive) | 54.5% (inactive) | 41.9% (inactive) | 84.4% (inactive) | 45.2% (inactive) | 28.4% (inactive) | 32.1% (inactive) | 24.2% (inactive) | 28.8% (inactive) | -28% (active) | 21.9% (inactive) | 70.3% (inactive) | 31.4% (inactive)
CC12OOC(C)(OO1)C2CCC(=O)OCCNc1ccnc2cc(Cl)ccc12 (stereo not given) | -29.3% (active) | 84.3% (inactive) | 66.3% (inactive) | -93.8% (active) | -79.4% (active) | 109% (inactive) | 8.42% (active) | 68% (inactive) | 94.7% (inactive) | -39.8% (active) | 95.9% (inactive) | -65.9% (active) | 53.2% (inactive) | 16.5% (inactive) | 93.1% (inactive) | 31.3% (inactive) | 24.2% (inactive) | 0.954% (active) | 88.5% (inactive) | 60.6% (inactive)
C[C@H]1[C@@H](Oc2ccc(-c3cn(-c4ccnc5cc(Cl)ccc45)nn3)cc2)O[C@@H]2OC3(C)CC[C@H]4[C@H](C)CC[C@@H]1[C@@]24OO3 | 35.1% (inactive) | 24.3% (inactive) | 35.4% (inactive) | 14.3% (inactive) | 25.6% (inactive) | 95% (inactive) | 23% (inactive) | 16% (inactive) | 19.2% (inactive) | 40.9% (inactive) | 52.3% (inactive) | 32.7% (inactive) | 19.6% (inactive) | 25.6% (inactive) | 24.9% (inactive) | 35.6% (inactive) | 19.3% (inactive) | 15.8% (inactive) | 48.8% (inactive) | 25.6% (inactive)
O=C(/C=C/c1ccc(Cl)cc1Cl)c1nc2ccccc2n1Cc1ccc(Br)cc1 | 32.6% (inactive) | 75.7% (inactive) | 99.8% (inactive) | 71.3% (inactive) | 65.1% (inactive) | 103% (inactive) | 2.18% (active) | 80.6% (inactive) | 98% (inactive) | 73.7% (inactive) | 92.9% (inactive) | 68.4% (inactive) | 82.1% (inactive) | 44.4% (inactive) | 59.2% (inactive) | 79.2% (inactive) | 17.1% (inactive) | 25.8% (inactive) | 70.4% (inactive) | 82.7% (inactive)
CC[C@]12C=CCN3CC[C@@]4(c5ccc(OC)cc5N(C)[C@H]4[C@@](O)(C(=O)OC)[C@@H]1OC(=O)CCCC[P+](C1CCCCC1)(C1CCCCC1)C1CCCCC1)[C@@H]32 | -36% (active) | -57.9% (active) | -64.1% (active) | 18.7% (inactive) | -24.1% (active) | -0.0449% (active) | -45% (active) | -6.33% (active) | 5.84% (active) | 12.4% (inactive) | -22.3% (active) | -60.3% (active) | 96.7% (inactive) | 3.83% (active) | -97.4% (active) | -90.5% (active) | -64.2% (active) | 4.69% (active) | -87.8% (active) | -71.1% (active)
Cc1c2oc3c(C)ccc(C(=O)N[C@@H]4C(=O)N[C@H](C(C)C)C(=O)N5CCC[C@H]5C(=O)N(C)CC(=O)N(C)[C@@H](C(C)C)C(=O)OC4C)c3nc-2c(C(=O)N[C@@H]2C(=O)N[C@H](C(C)C)C(=O)N3CC(=O)C[C@H]3C(=O)N(C)CC(=O)N(C)[C@@H](C(C)C)C(=O)OC2C)c(N)c1=O (stereo not given in full) | 19% (inactive) | 6.6% (active) | 5.82% (active) | 2.84% (active) | 8.23% (active) | -68.7% (active) | -13.1% (active) | 0.349% (active) | 5.55% (active) | 21% (inactive) | 7.97% (active) | 6.77% (active) | 4.49% (active) | -5% (active) | -9.76% (active) | -66.1% (active) | 1.42% (active) | 22.3% (inactive) | -20% (active) | 2.23% (active)
